The target in assay [1] is NKX3-2 (Homo sapiens, UniProt P78367 192-278, P234S). In words: PBM; 200 nM protein, PBS. To be noted: dsDNA, one strand shown.
The target of assay [2] is NKX3-2 (Homo sapiens, UniProt P78367 192-278). In words: PBM; 200 nM protein, PBS. The following applies: dsDNA, one strand shown.
Chain of NKX3-2 (Homo sapiens, UniProt P78367 192-278) (P78367 192-278): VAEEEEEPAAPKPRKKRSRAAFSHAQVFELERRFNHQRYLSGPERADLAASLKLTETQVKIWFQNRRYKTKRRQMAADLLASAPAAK

Chain of NKX3-2 (Homo sapiens, UniProt P78367 192-278, P234S) (P78367 192-278 P234S): as the sequence (P78367 192-278) above, with P43S counted along it

Turning to CCAGGCAA, the binding signal was 10.7 upbm affinity estimate (log intensity, higher = more binding, comparable within an allelic series) in the assay with NKX3-2 [1] and 10.6 upbm affinity estimate (log intensity, higher = more binding, comparable within an allelic series) with NKX3-2 [2].

As to CCAGACCA, the binding signal with NKX3-2 [1] is 10.6 upbm affinity estimate (log intensity, higher = more binding, comparable within an allelic series); in the assay with NKX3-2 [2], 10.5 upbm affinity estimate (log intensity, higher = more binding, comparable within an allelic series).

As for CGGTTACC, the binding signal with NKX3-2 [1] is 10.6 upbm affinity estimate (log intensity, higher = more binding, comparable within an allelic series); in the assay with NKX3-2 [2] it was 10.5 upbm affinity estimate (log intensity, higher = more binding, comparable within an allelic series).

For the sequence GGTTGAAC, the binding signal with NKX3-2 [1] was 10.6 upbm affinity estimate (log intensity, higher = more binding, comparable within an allelic series); with NKX3-2 [2], 10.6 upbm affinity estimate (log intensity, higher = more binding, comparable within an allelic series).

With CGACCTAG, the binding signal was 10.6 upbm affinity estimate (log intensity, higher = more binding, comparable within an allelic series) with NKX3-2 [1] and 10.6 upbm affinity estimate (log intensity, higher = more binding, comparable within an allelic series) with NKX3-2 [2].

With AAAGTGGC, the binding signal is 12.6 upbm affinity estimate (log intensity, higher = more binding, comparable within an allelic series) with NKX3-2 [1] and 12.6 upbm affinity estimate (log intensity, higher = more binding, comparable within an allelic series) with NKX3-2 [2].

Turning to ACACACCG, the binding signal with NKX3-2 [1] was 10.6 upbm affinity estimate (log intensity, higher = more binding, comparable within an allelic series); with NKX3-2 [2] it was 10.6 upbm affinity estimate (log intensity, higher = more binding, comparable within an allelic series).

As for CGCTGCGA, the binding signal with NKX3-2 [1] was 10.5 upbm affinity estimate (log intensity, higher = more binding, comparable within an allelic series); with NKX3-2 [2], 10.5 upbm affinity estimate (log intensity, higher = more binding, comparable within an allelic series).

As to GCCCCCGA, the binding signal in the assay with NKX3-2 [1] is 10.4 upbm affinity estimate (log intensity, higher = more binding, comparable within an allelic series); with NKX3-2 [2], 10.4 upbm affinity estimate (log intensity, higher = more binding, comparable within an allelic series).

On to CCCCGCAA, for which the binding signal in the assay with NKX3-2 [1] is 10.7 upbm affinity estimate (log intensity, higher = more binding, comparable within an allelic series); in the assay with NKX3-2 [2] it was 10.7 upbm affinity estimate (log intensity, higher = more binding, comparable within an allelic series).

CAAAGTGG: the binding signal with NKX3-2 [1] was 12.8 upbm affinity estimate (log intensity, higher = more binding, comparable within an allelic series); with NKX3-2 [2], 12.9 upbm affinity estimate (log intensity, higher = more binding, comparable within an allelic series).

In the case of AGACCACT, the binding signal was 12 upbm affinity estimate (log intensity, higher = more binding, comparable within an allelic series) with NKX3-2 [1] and 12.1 upbm affinity estimate (log intensity, higher = more binding, comparable within an allelic series) with NKX3-2 [2].

On to GGTGGTAC, for which the binding signal with NKX3-2 [1] was 10.5 upbm affinity estimate (log intensity, higher = more binding, comparable within an allelic series); in the assay with NKX3-2 [2], 10.6 upbm affinity estimate (log intensity, higher = more binding, comparable within an allelic series).

On to CCTGCCCG, for which the binding signal with NKX3-2 [1] is 10.7 upbm affinity estimate (log intensity, higher = more binding, comparable within an allelic series); in the assay with NKX3-2 [2], 10.7 upbm affinity estimate (log intensity, higher = more binding, comparable within an allelic series).

CACTCTCG: the binding signal in the assay with NKX3-2 [1] is 11.9 upbm affinity estimate (log intensity, higher = more binding, comparable within an allelic series); with NKX3-2 [2], 12 upbm affinity estimate (log intensity, higher = more binding, comparable within an allelic series).

Consider CGTTAACG, for which the binding signal with NKX3-2 [1] was 10.4 upbm affinity estimate (log intensity, higher = more binding, comparable within an allelic series); with NKX3-2 [2] it was 10.5 upbm affinity estimate (log intensity, higher = more binding, comparable within an allelic series).

Take AGCCTGGA: the binding signal with NKX3-2 [1] is 10.6 upbm affinity estimate (log intensity, higher = more binding, comparable within an allelic series); with NKX3-2 [2], 10.6 upbm affinity estimate (log intensity, higher = more binding, comparable within an allelic series).

As for AACCAGCC, the binding signal is 10.4 upbm affinity estimate (log intensity, higher = more binding, comparable within an allelic series) with NKX3-2 [1] and 10.4 upbm affinity estimate (log intensity, higher = more binding, comparable within an allelic series) with NKX3-2 [2].

In the case of AACGCCGG, the binding signal was 10.6 upbm affinity estimate (log intensity, higher = more binding, comparable within an allelic series) with NKX3-2 [1] and 10.6 upbm affinity estimate (log intensity, higher = more binding, comparable within an allelic series) with NKX3-2 [2].

For the sequence CGCGGTAC, the binding signal with NKX3-2 [1] is 10.8 upbm affinity estimate (log intensity, higher = more binding, comparable within an allelic series); with NKX3-2 [2], 10.8 upbm affinity estimate (log intensity, higher = more binding, comparable within an allelic series).

For GACGAACC, the binding signal in the assay with NKX3-2 [1] was 10.6 upbm affinity estimate (log intensity, higher = more binding, comparable within an allelic series); with NKX3-2 [2] it was 10.5 upbm affinity estimate (log intensity, higher = more binding, comparable within an allelic series).

As to CTAAAGGC, the binding signal with NKX3-2 [1] is 10.5 upbm affinity estimate (log intensity, higher = more binding, comparable within an allelic series); with NKX3-2 [2] it was 10.6 upbm affinity estimate (log intensity, higher = more binding, comparable within an allelic series).

Regarding CATCACTA, the binding signal with NKX3-2 [1] was 11.5 upbm affinity estimate (log intensity, higher = more binding, comparable within an allelic series); with NKX3-2 [2] it was 11.5 upbm affinity estimate (log intensity, higher = more binding, comparable within an allelic series).

Consider GGCACTCA, for which the binding signal with NKX3-2 [1] was 12.5 upbm affinity estimate (log intensity, higher = more binding, comparable within an allelic series); in the assay with NKX3-2 [2], 12.6 upbm affinity estimate (log intensity, higher = more binding, comparable within an allelic series).

As for AAGTAGGT, the binding signal is 11.7 upbm affinity estimate (log intensity, higher = more binding, comparable within an allelic series) with NKX3-2 [1] and 11.8 upbm affinity estimate (log intensity, higher = more binding, comparable within an allelic series) in the assay with NKX3-2 [2].

With GCCTGACC, the binding signal with NKX3-2 [1] is 10.6 upbm affinity estimate (log intensity, higher = more binding, comparable within an allelic series); with NKX3-2 [2] it was 10.6 upbm affinity estimate (log intensity, higher = more binding, comparable within an allelic series).

On to CCCGAATC, for which the binding signal is 10.4 upbm affinity estimate (log intensity, higher = more binding, comparable within an allelic series) in the assay with NKX3-2 [1] and 10.4 upbm affinity estimate (log intensity, higher = more binding, comparable within an allelic series) in the assay with NKX3-2 [2].

As for CTGCCGCA, the binding signal with NKX3-2 [1] is 10.7 upbm affinity estimate (log intensity, higher = more binding, comparable within an allelic series); in the assay with NKX3-2 [2] it was 10.6 upbm affinity estimate (log intensity, higher = more binding, comparable within an allelic series).

For the origin of these results see publication PMC11006913.
